In PubChem BioAssay (EPA / NIEHS):
Records with an inconclusive call do not appear. Active and inactive are the calls of the source. The calls were made as follows, unless noted: active = hit-call score of the fitted dose curve at least 0.9, where 1 is the maximum; inconclusive = response in the unintended direction; inactive = score below 0.9.

What was measured:
[1] = Tanguay_ZF_120hpf_CFIN_legacy: (Legacy) Oregon State University Tanguay Lab 120 Hour Post-fertilization zebrafish Assay for Caudal Fin Malformation (AID 2283649)
Procedure, shortened: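 Binary presence or absence of caudal fin malformation at 120 hpf, read by brightfield microscopy, with DMSO as baseline. Larvae came from 5D wild-type embryos exposed statically from 6 hpf at 28C after pronase dechorionation.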

[2] = Tanguay_ZF_120hpf_PIG_legacy: (Legacy) Oregon State University Tanguay Lab 120 Hour Post-fertilization zebrafish Assay for Pigmentation Malformation (AID 2283650)
Procedure, shortened: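 Tropical 5D wild-type zebrafish embryos, dechorionated with pronase at 4 hpf, were exposed singly from 6 hpf to 120 hpf statically at 28C in sealed, dark plates with 0.64% DMSO; pigmentation scored present/absent by brightfield microscopy, fitted against DMSO.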

[3] = Tanguay_ZF_120hpf_CIRC_legacy: (Legacy) Oregon State University Tanguay Lab 120 Hour Post-fertilization zebrafish Assay for Circulatory Malformation (AID 2283651)
Procedure, shortened: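 Read-out: presence or absence of circulatory malformation at 120 hpf, scored by brightfield microscopy, fitted in the gain-of-signal direction against DMSO baseline. Wild-type 5D larvae were exposed from 6 hpf after enzymatic chorion removal.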

[4] = Tanguay_ZF_120hpf_SWIM_legacy: (Legacy) Oregon State University Tanguay Lab 120 Hour Post-fertilization zebrafish Assay for Swim Bladder Malformation (AID 2283654);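 also: swim bladder malformation in each larva scored yes or no under brightfield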
Procedure, shortened: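 Dechorionated Tropical 5D wild-type embryos, placed singly from 6 hpf, were statically exposed at 28C to 120 hpf with 0.64% DMSO final; swim bladder malformation was scored present/absent by brightfield microscopy, gain of signal relative to DMSO controls.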

[5] = Tanguay_ZF_120hpf_TRUN_legacy: (Legacy) Oregon State University Tanguay Lab 120 Hour Post-fertilization zebrafish Assay for Truncated Body (AID 2283655)
Procedure, shortened: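 Truncated body is recorded as a binary endpoint at 120 hpf by brightfield imaging of wild-type 5D larvae. Exposure runs statically from 6 hpf at 28C with 0.64% DMSO; embryos dying earlier are not scored.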

[6] = Tanguay_ZF_120hpf_NC_legacy: (Legacy) Oregon State University Tanguay Lab 120 Hour Post-fertilization zebrafish Assay for Notochord and Tail Malformation (AID 2283656)
Procedure, shortened: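 Dechorionated Tropical 5D wild-type zebrafish embryos, one per well from 6 hpf, statically exposed to 120 hpf at 28C in 0.64% DMSO final. Notochord distortion scored present/absent by brightfield; dead embryos excluded.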

[7] = read-out: solute carrier (SLC22A6), SLC22A6 (gene 9356); test: LTEA_HepaRG_SLC22A6: Life Technologies and Expression Analysis (LTEA) Assay for solute carrier (SLC22A6) using HepaRG (AID 2283653; active = hit-call score of the fitted dose curve at least 0.9, where 1 is the maximum; inactive = score below 0.9); details: mRNA level, 48 h; actives raise or lower the signal
Experimental: LTEA_HepaRG is a cell based, multiplexed-readout assay that uses HepaRG, a human liver cell line, with measurements taken at 48 hours after chemical dosing on a 96-well plate.LTEA_HepaRG_SLC22A6 is one of 102 assay component(s) measured in the LTEA HepaRG cell culture assay. It is a marker of NR mediated transport.Data from the assay component LTEA_HepaRG_SLC22A6 was analyzed into 1 endpoint. This assay endpoint, LTEA_HepaRG_SLC22A6, was analyzed with bidirectional fitting relative to DMSO as the negative control and baseline of activity. Using a type of inducible reporter, measures of mRNA induction for gain or loss-of-signal activity can be used to understand regulation of transcription factor activity. To generalize the intended target to other relatable targets, this assay endpoint is annotated to the transporter intended target family, where the subfamily is organic anion transporter.
A total of 1060 chemcials from the ToxCast library were tested in eight-point concentration-response experiments. Cell culture and cytotoxicity assays were conducted at Thermo Fisher Scientific's Custom Services facility (Madison, WI). A single lot of human HepaRG cells (Thermo Fisher Scientific, Frederick, MD) was used for the cell culture experiments. 96-well format collagen type I coated plates of human HepaRG cells were prepared using established methods. Briefly, cryopreserved HepaRG cells were thawed, plated at a density of approximately 100,000 cells/well in HepaRG Thaw, Plate, and General Purpose media (HPRG770, Thermo Fisher Scientific), and incubated for 48 hours. 0.5% DMSO was selected as vehicle control to balance the requisite need of DMSO in HepaRG cultures to maintain differentiation (for example, baseline metabolism, proportions of hepatocytes vs. cholangiocytes), while enabling further hepatic receptor pathway activation (for example, PXR and CAR) in response to chemical exposure. 48 hours after plating, the culture medium was replaced with HepaRG Serum-Free Incudtion Media. Cells were exposed to each test chemical in duplicate and maintained in CO2 incubators for another 48 hours. Chemical plates were thawed to room temperature and 200x concentrations of treatment groups were prepared. 8-point conentration-reponse curves were made with the highest exposure at 100 uM, followed by half-log dilutions, all in 0.5% DMSO. Each test plate contained variouse controls, induction positive controls (1mM phenobarbital), cytotoxicity positive controls ([…] aflatoxin B1), vehicle controls (0.5% DMSO), and total lysis controls (0.5% DMSO). Cell morphology images were taken using an Essen IncuCyte FLR automated microscope, with six 96-well plates imaged in about 24 minutes. Images were captured and exported and JPEG files. Spent culture media was transfered to black-well plates for the LDH assay, and remaining media was sorted at -80 C for later use. Cells were treated with RLT buffer and frozen until shipped for gene expression analysis. Total RNA was isolated from the cell suspension in 75 uL of Buffer RLT (Qiagen, Germantown, MD 20874) by Quintiles/Expression Analysis (Durham, NC) using a custom isolation procedure. Total RNA from each plate well was transferred to a preamplification plate. Fluidigm's 96.96 Dynamic ArrayTM (Fluidigm, Amsterdam, the Netherlands) technology was used for gene expression analyses by quantitative reverse transcription polymerase chain reaction (qRT-PCR, performed by Quintiles/Expression Analysis, Durham, NC)89. Standard TaqManTM Assays (Applied Biosystems/ThermoFisher Scientific, Foster City, CA) were used to assess the expression of 93 genes selected based on their selectivity and sensitivity to important hepatic receptors known to be modulated by environmental chemicals; importance in human hepatocyte functionality; and hepatotoxicity. […]

[8] = read-out: solute carrier (SLC10A1), SLC10A1 (gene 6554); test: LTEA_HepaRG_SLC10A1: Life Technologies and Expression Analysis (LTEA) Assay for solute carrier (SLC10A1) using HepaRG (AID 2283657; active = hit-call score of the fitted dose curve at least 0.9, where 1 is the maximum; inactive = score below 0.9); details: mRNA level, 48 h; actives raise or lower the signal
Procedure, shortened: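 Differentiated HepaRG cells were plated 48 h, then exposed in serum-free induction medium for 48 h to 8 concentrations (top 100 uM, half-log steps, 0.5% DMSO). SLC10A1 mRNA was quantified by qRT-PCR normalized to ACTB, GAPDH, POLR2A; bidirectional fit versus DMSO.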

[9] = read-out: matrix metalloproteinase-1 (MMP1), MMP1 (gene 4312); test: LTEA_HepaRG_MMP1: Life Technologies and Expression Analysis (LTEA) Assay for matrix metalloproteinase-1 (MMP1) using HepaRG (AID 2283658; active = hit-call score of the fitted dose curve at least 0.9, where 1 is the maximum; inactive = score below 0.9); details: mRNA level, 48 h; actives raise or lower the signal
Procedure, shortened: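 HepaRG, ~100,000 cells/well, 48 h pre-culture; serum-free induction medium; test chemical 8 conc (max 100 uM, half-log), duplicate, 48 h; 0.5% DMSO; qRT-PCR MMP1, housekeeping-normalized; gain/loss fit vs DMSO.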

Compound: Cc1cccc2ccccc12
- outcome [1]: inactive
- outcome [2]: inactive
- outcome [3]: inactive
- outcome [4]: inactive
- outcome [5]: inactive
- outcome [6]: inactive

Compound: CN1C(=O)CC[C@H]1c1cccnc1
- outcome [1]: inactive
- outcome [2]: inactive
- outcome [3]: inactive
- outcome [4]: inactive
- outcome [5]: inactive
- outcome [6]: inactive

Compound: O=c1c(-c2ccc(O)cc2)coc2cc(O)cc(O)c12
- outcome [1]: inactive
- outcome [2]: inactive
- outcome [3]: inactive
- outcome [4]: inactive
- outcome [5]: inactive
- outcome [6]: inactive

Compound: CCCCCCCCCCCCO
- outcome [1]: inactive
- outcome [2]: inactive
- outcome [3]: inactive
- outcome [7]: inactive
- outcome [4]: inactive
- outcome [5]: inactive
- outcome [6]: inactive
- outcome [8]: inactive
- outcome [9]: inactive

Compound: Clc1cc(Cl)c2c(c1)N=C1CCCCCN1C2
- outcome [1]: inactive
- outcome [2]: inactive
- outcome [3]: inactive
- outcome [4]: inactive
- outcome [6]: inactive

Compound: O=C1CCC(C2CCCCC2)CC1
- outcome [1]: inactive
- outcome [2]: inactive
- outcome [3]: inactive
- outcome [4]: inactive
- outcome [5]: inactive
- outcome [6]: inactive

Compound: CN1C(=O)N(c2ccccc2Br)Cc2cnc(Nc3ccc4c(c3)OCC(CO)O4)nc21 (centres undefined)
- outcome [1]: inactive
- AC50 [2]: 49.7 µM (active)
- outcome [3]: inactive
- outcome [4]: inactive
- outcome [5]: inactive

Compound: CC[C@@H]1C[C@H](N(Cc2cc(C(F)(F)F)cc(C(F)(F)F)c2)C(C)=O)c2cc(C(F)(F)F)ccc2N1C(=O)OC(C)C
- outcome [1]: inactive
- outcome [2]: inactive
- outcome [3]: inactive
- outcome [4]: inactive

Compound: CCCCCc1ccc(N)cc1
- outcome [1]: inactive
- outcome [2]: inactive
- outcome [3]: inactive
- outcome [4]: inactive
- outcome [5]: inactive
- outcome [6]: inactive

Compound: c1ccc2ccccc2c1
- outcome [1]: inactive
- outcome [2]: inactive
- outcome [3]: inactive
- outcome [4]: inactive
- outcome [5]: inactive
- outcome [6]: inactive

Compound: CCCCCCCCCCCC[N+](C)(C)C
- outcome [1]: inactive
- outcome [2]: inactive
- outcome [3]: inactive
- outcome [4]: inactive
- outcome [5]: inactive
- outcome [6]: inactive

Compound: OCCO
- outcome [1]: inactive
- outcome [2]: inactive
- outcome [3]: inactive
- outcome [4]: inactive
- outcome [5]: inactive
- outcome [6]: inactive

Compound: COCC(C)OCC(C)OCC(C)O (centres undefined)
- outcome [1]: inactive
- outcome [2]: inactive
- outcome [3]: inactive
- outcome [4]: inactive
- outcome [5]: inactive
- outcome [6]: inactive

Compound: C[C@]12CC[C@@H]3c4ccc(O)cc4CC[C@H]3[C@@H]1CC[C@H]2O
- outcome [1]: inactive
- outcome [2]: inactive
- outcome [3]: inactive
- outcome [7]: inactive
- outcome [4]: inactive
- outcome [5]: inactive
- outcome [6]: inactive
- AC50 [8]: 72.6 µM (active)
- outcome [9]: inactive

Compound: CCCCCCCCCC(=O)O
- outcome [1]: inactive
- outcome [2]: inactive
- outcome [3]: inactive
- outcome [4]: inactive
- outcome [5]: inactive
- outcome [6]: inactive

Compound: c1ccc2n[nH]nc2c1
- outcome [1]: inactive
- outcome [2]: inactive
- outcome [3]: inactive
- outcome [4]: inactive
- outcome [5]: inactive
- outcome [6]: inactive

Compound: O=c1[nH]sc2ccccc12
- outcome [1]: inactive
- outcome [2]: inactive
- outcome [3]: inactive
- outcome [4]: inactive
- outcome [5]: inactive
- outcome [6]: inactive
